In PubChem BioAssay:
Calls of active or inactive are those of the source.

How the values were obtained:
Albumin (Bos taurus) = Albumin (Bos taurus) (UniProt P02769); assay: compounds binding labelled BSA control protein – biochemical, small-molecule microarray, Alexa647 label, 635/667 nm fluorescence, artefact control for SMM control protein annotation, profiling panel (AID 1118); conditions: BSA-A647 binding, fluorescence 635 nm, higher = more signal;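 further: score merges 667 nm emission intensity and signal-to-noise per printed compound spot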
[1] = probe aXIP binding to arrayed compounds – biochemical, NeuroSMM set, 635/667 nm fluorescence, primary screen (AID 1119); conditions: small-molecule microarray, higher = more signal, called active from +8 up or from −8 down;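 further: probe is the protein aXip251-270 applied at 1 µg/mL to compound-printed slides; binding of probe to printed compounds measured as 667 nm fluorescence plus signal to noise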
[2] = probe aNOTCH3 binding on compound microarray – biochemical, small-molecule microarray, 635/667 nm fluorescence, primary screen (AID 1120); conditions: higher = more signal;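 further: probe is a biotin-tagged antibody raised against NOTCH3 rather than NOTCH3 protein; score merges spot fluorescence near 667 nm with spot signal to noise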
[3] = probe aNOTCH2 binding on compound microarray – biochemical, small-molecule microarray, 635/667 nm fluorescence, primary screen (AID 1121); conditions: higher = more signal;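 further: score merges feature fluorescence read at 667 nm with its signal to noise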
[4] = target: Carbonic anhydrase 2 (Homo sapiens) (UniProt P00918); assay: compounds binding carbonic anhydrase 2 – biochemical, small-molecule microarray, Alexa647-labelled CAII, profiling panel (AID 1122); conditions: CAII-A647 binding fluorescence, higher = more signal
[5] = COS7 lysate on small-molecule microarray, probe aHis, 635 nm (AID 1123); conditions: COS7 cell lysate, fluorescence, higher = more signal;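 further: z-score combines 667nm fluorescence intensity with signal-to-noise per printed compound spot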
[6] = probe aLAP1 signal on lysate-treated microarray – cell lysate, small-molecule microarray, COS7 lysate, primary screen (AID 1124); conditions: probe aLAP1, fluorescence, higher = more signal;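 further: lysate comes from COS7 cells expressing LAP1 and is applied at 0.3 µg/mL; score merges spot fluorescence near 667 nm with signal-to-noise over triplicate slides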
Sam68 (KHDRBS1) = assay: compounds binding KHDRBS1 protein – biochemical, small-molecule microarray, 635 nm fluorescence, primary screen (AID 1125); conditions: higher = more signal;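 further: score merges 667 nm channel intensity with signal to noise over triplicate slides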
[7] = test system: Chordin-like protein 2 (CHRDL2); assay: compounds binding chordin-like 2 – biochemical, small-molecule microarray, 635 nm fluorescence, primary screen (AID 1126); conditions: fluorescence 635 nm, higher = more signal;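 further: printed compound slides probed with Chrdl2 protein at 4 µg/mL for 1 h at 4 C; score merges 667 nm emission intensity with signal to noise over three replicate slides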
[8] = target: Concanavalin-A (Canavalia ensiformis) (UniProt P02866); assay: compounds binding concanavalin A lectin – biochemical, small-molecule microarray, Alexa647 label, 635 nm, artefact control for SMM control protein annotation, primary screen (AID 1127); conditions: ConA-A647 binding fluorescence, higher = more signal;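 further: z combines 667 nm emission intensity with signal-to-noise across three replicate slides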
[9] = compounds binding Alexa647 anti-His antibody – biochemical, small-molecule microarray, 635 nm fluorescence, artefact control for SMM control protein annotation, primary screen (AID 1128); conditions: higher = more signal;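 further: score merges feature fluorescence with signal-to-noise for each printed compound spot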
[10] = test system: Human papillomavirus type 1a E7 protein (residues 1-88); assay: HPV1a E7 small-molecule binders, primary screen, biochemical, small-molecule microarray, residues 1-88, 635 nm (AID 1129); conditions: small-molecule microarray binding, fluorescence 635 nm; higher = more signal
[11] = target: Focal adhesion kinase 1 (Homo sapiens) (UniProt Q05397); assay: PTK2 protein binding on printed compound slides – biochemical, small-molecule microarray, 635/667 nm fluorescence, BSA, DTT, primary screen (AID 1130); conditions: 635 nm fluorescence, higher = more signal;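 further: composite of spot emission at 667 nm and signal to noise over triplicate slides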
[12] = test system: Fibrinogen (Alexa647-labelled); assay: Alexa647-fibrinogen binding to printed small molecules – biochemical, small-molecule microarray, 635/667 nm fluorescence, artefact control for SMM control-protein annotation, profiling panel (AID 1131); conditions: fibrinogen-A647 binding fluorescence, higher = more signal;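 further: z-score merges 667 nm fluorescence with per-spot signal-to-noise over triplicate slides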
[13] = target: Follistatin (Homo sapiens) (UniProt P19883); assay: FST protein binding to printed compounds – biochemical, small-molecule microarray, 635/667 nm fluorescence, primary screen (AID 1132); conditions: 635 nm fluorescence, higher = more signal
[14] = target: Fibroblast growth factor 2 (Homo sapiens) (UniProt P09038); assay: basic fibroblast growth factor binding to printed compounds – biochemical, small-molecule microarray, 635/667 nm fluorescence, primary screen (AID 1133); conditions: FGF2, fluorescence 635/667, higher = more signal
[15] = JC-1 mitochondrial potential readout, lung cancer cells – cell-based, A549, JC-1 fluorescence, basal, 24 h, 100 nL, profiling panel (AID 1138); conditions: higher = more signal;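 further: A549 lung adenocarcinoma cells under basal conditions with no added stimulus; test concentration not given here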
Lefty1 = Lefty1 protein binding to printed compounds – biochemical, small-molecule microarray, 635/667 nm fluorescence, primary screen (AID 1139); conditions: fluorescence 635/667, higher = more signal
[16] = test system: wheat germ agglutinin (Triticum aestivum), Alexa647-labelled; assay: Alexa647-WGA lectin binding to printed small molecules – biochemical, small-molecule microarray, 635/667 nm fluorescence, artefact control for SMM control-protein annotation, profiling panel (AID 1140); conditions: WGA-A647 binding, 635 nm fluorescence, higher = more signal;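 further: score merges 667 nm feature emission with signal to noise over triplicate slides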
[17] = target: Luciferin 4-monooxygenase (Photinus pyralis) (UniProt P08659); assay: inhibition of purified Photinus pyralis luciferase – biochemical, luminescence, purified enzyme, 2006 set, primary screen (AID 1141); conditions: purified firefly luciferase, SteadyGlo luminescence, 30 min; higher = more signal, called active from +8 up or from −8 down;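 further: cell-free assay with purified firefly luciferase at 100 ng per well in PBS; test concentration not given here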
Sequence of Luciferin 4-monooxygenase (Photinus pyralis) (P08659 whole entry, looked up): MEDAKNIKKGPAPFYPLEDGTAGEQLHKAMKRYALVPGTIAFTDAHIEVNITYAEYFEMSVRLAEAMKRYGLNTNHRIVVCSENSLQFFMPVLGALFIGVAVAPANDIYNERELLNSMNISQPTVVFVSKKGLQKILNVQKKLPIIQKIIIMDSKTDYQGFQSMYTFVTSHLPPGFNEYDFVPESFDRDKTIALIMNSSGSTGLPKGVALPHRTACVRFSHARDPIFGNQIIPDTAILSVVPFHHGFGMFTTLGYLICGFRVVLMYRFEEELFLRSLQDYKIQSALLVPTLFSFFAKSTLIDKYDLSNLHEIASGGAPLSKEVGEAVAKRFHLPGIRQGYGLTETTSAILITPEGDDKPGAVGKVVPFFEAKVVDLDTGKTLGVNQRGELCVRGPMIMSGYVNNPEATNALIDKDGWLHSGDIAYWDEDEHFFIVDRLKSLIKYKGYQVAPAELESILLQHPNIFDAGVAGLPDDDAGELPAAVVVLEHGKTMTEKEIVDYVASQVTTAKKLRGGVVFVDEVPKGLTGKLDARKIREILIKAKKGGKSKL

Sequence of Focal adhesion kinase 1 (Homo sapiens) (Q05397 whole entry, looked up): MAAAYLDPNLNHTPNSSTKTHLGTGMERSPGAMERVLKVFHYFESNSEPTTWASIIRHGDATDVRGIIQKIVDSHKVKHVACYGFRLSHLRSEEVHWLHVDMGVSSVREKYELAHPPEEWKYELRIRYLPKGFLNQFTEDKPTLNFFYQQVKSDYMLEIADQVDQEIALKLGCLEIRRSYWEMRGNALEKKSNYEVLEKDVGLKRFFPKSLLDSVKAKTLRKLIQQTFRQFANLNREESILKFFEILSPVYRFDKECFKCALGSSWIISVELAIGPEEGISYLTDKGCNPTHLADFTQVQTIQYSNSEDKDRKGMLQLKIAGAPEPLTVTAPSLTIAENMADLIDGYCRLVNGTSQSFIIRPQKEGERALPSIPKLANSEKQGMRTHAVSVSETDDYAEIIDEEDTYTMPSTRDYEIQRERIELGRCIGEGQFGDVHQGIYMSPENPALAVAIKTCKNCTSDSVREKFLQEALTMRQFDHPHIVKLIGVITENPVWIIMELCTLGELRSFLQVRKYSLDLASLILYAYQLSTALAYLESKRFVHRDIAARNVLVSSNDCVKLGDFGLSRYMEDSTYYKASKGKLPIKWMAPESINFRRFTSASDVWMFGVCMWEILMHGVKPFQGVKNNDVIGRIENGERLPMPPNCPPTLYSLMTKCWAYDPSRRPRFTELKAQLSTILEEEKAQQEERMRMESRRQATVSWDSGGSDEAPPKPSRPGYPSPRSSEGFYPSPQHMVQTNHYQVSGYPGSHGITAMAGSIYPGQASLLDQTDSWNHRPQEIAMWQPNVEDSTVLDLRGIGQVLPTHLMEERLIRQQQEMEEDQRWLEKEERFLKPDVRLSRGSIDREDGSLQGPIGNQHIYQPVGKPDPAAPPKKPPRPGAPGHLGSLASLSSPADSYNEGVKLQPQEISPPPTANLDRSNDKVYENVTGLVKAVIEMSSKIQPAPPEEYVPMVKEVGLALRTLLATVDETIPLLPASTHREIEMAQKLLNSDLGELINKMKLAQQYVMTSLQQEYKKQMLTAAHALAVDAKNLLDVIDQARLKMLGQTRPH
Sequence of Follistatin (Homo sapiens) (P19883 whole entry, looked up): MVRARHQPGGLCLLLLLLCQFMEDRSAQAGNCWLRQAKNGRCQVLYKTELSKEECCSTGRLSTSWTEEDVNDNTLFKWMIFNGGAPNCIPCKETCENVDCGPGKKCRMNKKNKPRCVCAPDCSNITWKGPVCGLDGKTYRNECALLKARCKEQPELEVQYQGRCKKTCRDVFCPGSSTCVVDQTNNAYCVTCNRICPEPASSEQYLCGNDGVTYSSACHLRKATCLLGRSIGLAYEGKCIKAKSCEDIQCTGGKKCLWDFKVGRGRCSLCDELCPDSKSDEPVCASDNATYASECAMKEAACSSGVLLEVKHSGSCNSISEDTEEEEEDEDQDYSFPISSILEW
Sequence of Albumin (Bos taurus) (P02769 whole entry, looked up): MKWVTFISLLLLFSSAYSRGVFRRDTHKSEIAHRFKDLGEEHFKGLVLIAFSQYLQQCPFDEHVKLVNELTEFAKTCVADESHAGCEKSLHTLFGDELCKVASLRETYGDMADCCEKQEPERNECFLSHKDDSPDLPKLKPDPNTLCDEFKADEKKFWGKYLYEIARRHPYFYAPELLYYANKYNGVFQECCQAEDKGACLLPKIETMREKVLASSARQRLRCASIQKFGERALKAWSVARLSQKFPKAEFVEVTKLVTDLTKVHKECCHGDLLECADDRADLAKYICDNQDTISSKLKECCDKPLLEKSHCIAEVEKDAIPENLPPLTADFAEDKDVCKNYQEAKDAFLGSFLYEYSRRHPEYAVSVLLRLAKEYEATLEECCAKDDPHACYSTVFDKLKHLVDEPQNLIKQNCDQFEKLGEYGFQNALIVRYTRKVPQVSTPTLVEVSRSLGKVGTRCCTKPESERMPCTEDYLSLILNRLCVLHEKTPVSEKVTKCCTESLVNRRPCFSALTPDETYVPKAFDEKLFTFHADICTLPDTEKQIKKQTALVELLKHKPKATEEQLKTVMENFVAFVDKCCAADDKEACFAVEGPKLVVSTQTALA
Sequence of Fibroblast growth factor 2 (Homo sapiens) (P09038 whole entry, looked up): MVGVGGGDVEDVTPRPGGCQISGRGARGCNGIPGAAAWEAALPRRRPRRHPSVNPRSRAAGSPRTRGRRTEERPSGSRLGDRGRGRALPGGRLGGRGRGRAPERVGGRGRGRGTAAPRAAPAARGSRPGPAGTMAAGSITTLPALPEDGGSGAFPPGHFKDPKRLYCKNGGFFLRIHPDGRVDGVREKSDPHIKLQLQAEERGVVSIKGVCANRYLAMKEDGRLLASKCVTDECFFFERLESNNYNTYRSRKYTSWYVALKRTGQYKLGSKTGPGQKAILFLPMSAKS
Sequence of Concanavalin-A (Canavalia ensiformis) (P02866 whole entry, looked up): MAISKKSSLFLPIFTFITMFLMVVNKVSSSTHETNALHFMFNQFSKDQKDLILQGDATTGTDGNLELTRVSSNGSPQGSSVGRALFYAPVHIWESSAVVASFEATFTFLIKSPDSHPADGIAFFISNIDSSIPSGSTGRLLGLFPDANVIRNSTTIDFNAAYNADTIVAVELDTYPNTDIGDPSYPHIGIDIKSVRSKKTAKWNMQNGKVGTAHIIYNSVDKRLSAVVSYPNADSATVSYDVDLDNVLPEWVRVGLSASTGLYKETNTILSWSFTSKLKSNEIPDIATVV

| Structure (SMILES) | composite z-score (Albumin (Bos taurus)) | composite Z-score [1] | composite z-score [2] | composite z-score [3] | composite z-score [4] | composite z-score [5] | composite z-score [6] | composite z-score (Sam68 (KHDRBS1)) | composite z-score [7] | composite z-score [8] | composite z-score [9] | composite z-score [10] | composite z-score [11] | composite z-score [12] | composite z-score [13] | composite z-score [14] | z-score [15] | composite z-score (Lefty1) | composite z-score [16] | z-score [17] |
| --- | --- | --- | --- | --- | --- | --- | --- | --- | --- | --- | --- | --- | --- | --- | --- | --- | --- | --- | --- | --- |
| O=C(CS)NCCCCCNC(=O)[C@H]1C[C@H]2C(=O)NCC(=O)N2[C@H]1c1ccc(O)cc1 | -0.366 | 0.161 (inactive) | -0.372 | -0.185 | 0.281 | -0.29 | -0.474 | -1.3 | -0.559 | -0.0836 | -0.0453 | -1.16 | -0.437 | -3.23 | -0.0739 | 0.258 | -0.0966 | 0.0911 | -0.125 | 0.612 (inactive) |
| C=C(CCCC)C(=O)CC[C@H](OC(=O)c1cccnc1)c1ccc(OCCO)cc1 | 0.0514 | 0.197 (inactive) | -0.0076 | -0.14 | 0.72 | -0.0099 | 0.022 | 0.567 | 0.191 | -0.421 | 0.631 | 0.474 | 0.819 | 0.0895 | 0.131 | 0.476 | 1.15 | -0.205 | 0.955 | -1.91 (inactive) |
| COC(=O)C(CC#Cc1ccc2c(c1)[C@]1(C(=O)N2)[C@H](c2ccccc2OCCO)N2[C@H](c3ccccc3)[C@H](c3ccccc3)OC(=O)[C@H]2[C@@H]1C(N)=O)C(=O)OC | 0.468 | 0.389 (inactive) | 0.631 | 0.25 | 0.672 | 2.09 | 0.493 | 0.519 | 0.0031 | 0.736 | 1.6 | 1.22 | 0.473 | 0.711 | 0.619 | 0.168 | -0.153 | -0.0878 | 1.15 | -0.821 (inactive) |
| C=CCNC(=O)[C@@H]1[C@H]2C(=O)O[C@H](c3ccccc3)[C@H](c3ccccc3)N2[C@H](c2ccc(OCCO)cc2)[C@@]12C(=O)N(C(=O)OCCOC)c1ccc(C#CCNC(N)=O)cc12 | -0.178 | 0.0253 (inactive) | 0.163 | -0.0632 | 0.513 | 1.02 | 0.662 | 1.3 | 0.305 | 1.1 | 1.26 | 1.17 | 0.613 | 0.82 | 1.38 | 1.34 | -0.746 | 0.947 | 0.94 | -0.94 (inactive) |
| CCOC(=O)C[C@H]1[C@H](OC(=O)c2ccc(-c3ccccc3)cc2)[C@@H](NC(=O)c2ccccc2)c2cc(OCCCO)ccc2N1C(=O)c1ccc2ccccc2n1 | 0.828 | 0.21 (inactive) | 0.0069 | -0.0811 | 0.287 | 0.96 | 0.547 | 1.18 | -0.8 | 0.627 | 0.241 | 1.06 | 0.426 | 0.836 | -0.0321 | -0.0974 | -0.0602 | -0.329 | 0.693 | 0.0119 (inactive) |
